Unmarked numbers belong to inactive results. Results filed as inconclusive are left out. Activity calls are given as the source filed them. Unless noted, the call rests on the fitted dose curve; in most records, active means well fitted curve in the direction sought with a large enough effect; inconclusive means small, poorly fitted or top-dose-only effect, or another doubt; inactive means no such curve, though single readings can be large; an effect the other way counts as inactive or inconclusive.
Tests used:
[1] = qHTS assay for small molecule agonists of the antioxidant response element (ARE) signaling pathway (AID 651741; active means well fitted activation curve with a large enough effect in the signal ratio; the % refers to the signal ratio; further: potency means the concentration at half of the fitted maximal effect); conditions: HepG2 ARE-bla reporter, beta-lactamase FRET ratio, 16 h
Summary of the method: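 HepG2 ARE-bla reporter cells, 2,000/well; 5 h settle at 37 C/5% CO2; compound pin transfer (23 nL, DMSO); 16 h at 37 C; LiveBLAzer B/G FRET substrate, 2 h RT; fluorescence intensity read.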

[2] = qHTS assay for small molecule activators of the p53 signaling pathway (AID 651743; active means well fitted activation curve with a large enough effect in the signal ratio, not every such curve was filed as active; the % refers to the signal ratio; further: % of control where 0% means no effect); conditions: HCT-116 p53RE-bla, beta-lactamase FRET ratio, 16 h; hits give high values
Summary of the method: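 Reporter: beta-lactamase driven by p53 response elements, stably integrated in HCT-116 cells. Cells seeded at 4,000/well, 5 h preincubation, compound (DMSO) 16 h at 37 C; B/G FRET substrate 2 h RT; fluorescence intensity read.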

[3] = qHTS assay for small molecule activators of the nuclear factor-kappa B (NF-kB) signaling pathway (AID 651749; active means well fitted activation curve with a large enough effect in the signal ratio; the % refers to the signal ratio; further: % of control where 0% means no effect); conditions: NF-kB-bla ME-180 cells, beta-lactamase FRET ratio, 16 h; hits give high values
Summary of the method: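 NF-kB-bla ME-180 cells, 2,000/well; 23 nL compound or DMSO pinned; 16 hr, 37C/5% CO2; beta-lactamase FRET read-out.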

[4] = qHTS assay for small molecule disruptors of the mitochondrial membrane potential - 1 hr assay (AID 651754; calls by dose curve; further: potency means the concentration at half of the fitted maximal effect; nearly all actives have a fitted effect of over 35% in size)
Summary of the method: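 In this qHTS format, a 1 hr compound treatment of HepG2 cells precedes Mito-MPS staining, and membrane potential is judged from aggregate (red) against monomer (green) fluorescence intensity.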

[5] = qHTS assay for small molecule disruptors of the mitochondrial membrane potential - 5 hr assay (AID 651755; calls by dose curve; further: potency means the concentration at half of the fitted maximal effect; nearly all actives have a fitted effect of over 40% in size); conditions: JC-1-type ratio dye
Summary of the method: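 Read-out: ratiometric Mito-MPS fluorescence, green monomer (ex 490/em 535) vs red mitochondrial aggregate (ex 540/em 590). HepG2 cells treated 5 hr at 37C before 30 min dye loading.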

[6] = target: Peroxisome proliferator-activated receptor alpha (Homo sapiens) (UniProt Q07869); test: qHTS assay for small molecule agonists of the peroxisome proliferator-activated receptor alpha (PPARalpha) signaling pathway (AID 651778); conditions: PathHunter PPARalpha complementation, chemiluminescence, 6 h; hits give high values; further: % of control where 0% means no effect
Summary of the method: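 Enzyme-fragment complementation assay in which ligand-bound PPARalpha translocates and forms an active enzyme that generates chemiluminescence. Cells were plated overnight, exposed to compound for 6 hr at 37 C, and then given detection reagent for 60 min at room temperature.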

[7] = target: Nuclear receptor ROR-gamma (Homo sapiens) (UniProt P51449); test: qHTS assay for small molecule antagonists of the retinoid-related orphan receptor gamma (ROR-gamma) signaling pathway (AID 651802); conditions: ROR-gamma antagonist cell reporter assay; series mostly up to 92.2 µM;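 further: CHO cells with doxycycline-induced ROR-gamma expression; luciferase reporter luminescence driven by ROR response element; on the % scale 0 is the no-effect control and ±100 the full control effect; nearly all actives have a fitted effect of over 60% in size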
Summary of the method: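 Doxycycline-induced reporter activity in engineered CHO cells (TET-inducible ROR, RORE-LUC) was measured by luminescence after 16hr compound exposure at 37C.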

[8] = target: Tumor necrosis factor (Homo sapiens) (UniProt P01375); test: qHTS assay to identify small molecules that stimulate Tumor Necrosis Factor-alpha (TNF-alpha) secretion (AID 651757; active means well fitted curve in the direction sought with a large enough effect in the signal ratio; the % refers to the signal ratio; further: 0% is about no effect); conditions: Human cells, HTRF 665/615 ratio; series mostly up to 92.2 µM
Summary of the method: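 Using 3000 THP-1 cells per well, compounds and controls were applied for 17 hrs at 37 C. Detection followed with two labeled anti-TNF-alpha antibodies (cryptate donor, XL665 acceptor) for 3 hr at room temperature, measured by TR-FRET.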

[9] = qHTS assay to identify small molecules that stimulate interleukin-8 (IL-8) secretion (AID 651758; active means well fitted activation curve with a large enough effect in the signal ratio; the % refers to the signal ratio; further: 0% is about no effect); conditions: HTRF ratio (665/615); series mostly up to 92.2 µM
Summary of the method: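 Compounds are added to THP-1 cells (2000 per well) and left 16 hrs at 37 C. A labeled anti-IL-8 antibody pair is then added, and IL-8 secretion is measured by time-resolved FRET after 1-3 hrs at room temperature.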

[10] = qHTS assay for environmental chemicals that activate the Aryl hydrocarbon Receptor (AhR) signaling pathway (AID 651777); conditions: 1A2-DRE human hepatoma cells, luciferase, 24 h; activation: hits give high values; further: nearly all actives have a fitted effect of over 15% in size; further: potency means the concentration at half of the fitted maximal effect; on activation: % of control where 0% means no effect
Summary of the method: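 Reporter gene assay: hepatoma cells with DRE/CYP1A2-luciferase, 24 hr compound incubation at 37 C, 5% CO2, luminescence after One-Glo (30 min, RT).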

Sequence of Peroxisome proliferator-activated receptor alpha (Homo sapiens) (Q07869 whole entry, looked up, the tested form may be a part): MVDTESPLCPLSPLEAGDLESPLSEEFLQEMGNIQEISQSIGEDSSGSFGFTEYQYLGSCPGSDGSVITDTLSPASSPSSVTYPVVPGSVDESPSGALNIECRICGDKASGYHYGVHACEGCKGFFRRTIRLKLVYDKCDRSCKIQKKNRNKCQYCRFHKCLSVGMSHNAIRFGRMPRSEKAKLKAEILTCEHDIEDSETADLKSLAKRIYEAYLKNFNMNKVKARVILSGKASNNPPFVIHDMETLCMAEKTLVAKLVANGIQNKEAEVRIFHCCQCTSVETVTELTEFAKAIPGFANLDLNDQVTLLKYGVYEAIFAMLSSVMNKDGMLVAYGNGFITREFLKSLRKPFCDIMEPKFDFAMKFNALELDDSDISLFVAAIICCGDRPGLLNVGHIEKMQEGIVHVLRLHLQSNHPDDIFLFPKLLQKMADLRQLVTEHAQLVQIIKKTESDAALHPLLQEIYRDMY
Sequence of Nuclear receptor ROR-gamma (Homo sapiens) (P51449 whole entry, looked up): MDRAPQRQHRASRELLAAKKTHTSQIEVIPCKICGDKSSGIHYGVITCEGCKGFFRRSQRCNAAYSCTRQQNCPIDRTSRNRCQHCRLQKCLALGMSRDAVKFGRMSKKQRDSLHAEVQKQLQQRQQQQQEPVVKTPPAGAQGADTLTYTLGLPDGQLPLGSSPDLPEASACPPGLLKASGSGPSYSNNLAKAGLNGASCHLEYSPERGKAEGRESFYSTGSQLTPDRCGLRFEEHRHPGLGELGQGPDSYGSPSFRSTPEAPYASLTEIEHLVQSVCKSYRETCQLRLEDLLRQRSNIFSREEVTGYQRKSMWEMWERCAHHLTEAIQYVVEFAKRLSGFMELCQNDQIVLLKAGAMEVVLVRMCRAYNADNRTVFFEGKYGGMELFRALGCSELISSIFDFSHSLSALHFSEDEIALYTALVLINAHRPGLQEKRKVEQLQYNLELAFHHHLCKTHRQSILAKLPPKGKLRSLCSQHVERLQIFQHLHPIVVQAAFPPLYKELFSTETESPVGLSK
Sequence of Tumor necrosis factor (Homo sapiens) (P01375 whole entry, looked up): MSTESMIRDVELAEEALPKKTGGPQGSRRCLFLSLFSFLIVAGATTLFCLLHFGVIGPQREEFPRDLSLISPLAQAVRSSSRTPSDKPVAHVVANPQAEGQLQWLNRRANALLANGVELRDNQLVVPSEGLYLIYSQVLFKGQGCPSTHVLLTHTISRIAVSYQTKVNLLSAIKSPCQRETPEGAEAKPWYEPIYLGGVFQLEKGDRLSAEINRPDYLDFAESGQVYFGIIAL

Compound	Potency [1]	activation [2]	activation [3]	Potency [4]	Potency [5]	max response [6]	outcome [7]	outcome [8]	outcome [9]	Potency [10]	activation [10]
Nc1ccccc1N	18.8 µM (active)	9.56%	-0.857%	3.76 µM (active)	5.96 µM (active)	-5.51%	inactive				
Cc1ccc(N)cc1O	42.2 µM (active)	1.03%		23.7 µM (active)		-3.15%	inactive	inactive	inactive	44.7 µM (active)	
CC(=O)O[C@H]1C(=O)[C@@]2(C)[C@H]([C@H](OC(=O)c3ccccc3)[C@]3(O)C[C@H](OC(=O)[C@H](O)[C@@H](NC(=O)c4ccccc4)c4ccccc4)C(C)=C1C3(C)C)[C@]1(OC(C)=O)CO[C@@H]1C[C@@H]2O		23.6%	4.74%			-1.23%					0.595%
CC(=O)O[C@@H]1CC(C)=C2[C@H]1[C@H](C)CC[C@H]2/C=C(\C)C(=O)O		-5.82%	0.932%			-0.232%	inactive	inactive			-0.287%

Source: PubChem BioAssay (NCATS)
